Source: PubChem BioAssay AID1851 (National Center for Advancing Translational Sciences (NCATS), 2009)
About 2,600 (16%) of roughly 16,000 compounds were called active. Not shown: some 20% with an inconclusive outcome. Calls follow the shape of the dose curve; as a rule, active = well fitted curve in the direction sought with a large enough effect; inconclusive = small, poorly fitted or top-dose-only effect, or effect the other way; inactive = no such curve, though single readings can be large or run the other way. The list is a sample of the results.

target: Cytochrome P450 2D6 (Homo sapiens) (UniProt P10635); test: Cytochrome panel assay with activity outcomes; details: recombinant CYP, pro-luciferin dealkylation, luminescence, p450-cyp2d6; series mostly up to 57.1 µM
Sequence (P10635 whole entry, looked up): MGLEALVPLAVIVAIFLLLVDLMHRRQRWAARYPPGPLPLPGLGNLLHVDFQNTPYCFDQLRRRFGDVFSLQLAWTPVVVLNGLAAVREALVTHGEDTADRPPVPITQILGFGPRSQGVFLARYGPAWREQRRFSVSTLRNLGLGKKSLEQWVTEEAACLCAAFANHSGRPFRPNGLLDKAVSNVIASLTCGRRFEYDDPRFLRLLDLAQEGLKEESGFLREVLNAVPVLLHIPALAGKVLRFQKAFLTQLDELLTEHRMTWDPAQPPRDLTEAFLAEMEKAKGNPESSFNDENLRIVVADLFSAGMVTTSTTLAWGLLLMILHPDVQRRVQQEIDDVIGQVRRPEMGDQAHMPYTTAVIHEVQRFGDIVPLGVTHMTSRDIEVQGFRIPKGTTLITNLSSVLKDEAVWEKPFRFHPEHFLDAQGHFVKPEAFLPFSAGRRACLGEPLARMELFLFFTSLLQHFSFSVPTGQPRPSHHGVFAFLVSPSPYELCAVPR
% is scaled to controls: 0 for no effect and ±100 for the full control effect.

activity, negative = inhibition, inactive:
S=C(CSc1ccccc1)Nc1cccc2ccccc12 -5.75% [at 11.4 µM]
CCOC(=O)N/N=C1/C[C@@H](O)[C@@H](O)[C@@H]2[C@@H]3C(=O)N(c4cccc(Oc5ccccc5)c4)C(=O)[C@H]3CC[C@H]12 2.57% [at 11.4 µM]
O=C(O)c1ccccc1C(=O)Nc1ccc(S(=O)(=O)Nc2nccs2)cc1 6.16% [at 25.6 µM]
NS(=O)(=O)c1ccc(N=Nc2c(O)c(C(=O)O)cc3ccccc23)cc1 14.9% [at 11.4 µM]
O=C(O)[C@H]1[C@H](C(=O)O)[C@H](C(=O)O)C[C@@H]1C(=O)O -4.27% [at 11.4 µM]
CO[C@H]1COC(=O)C/C=C\[C@@H](C)[C@H](OC)COC(=O)CCC[C@@H]1C 17.9% [at 11.4 µM]
CN(C)c1ccc(/C=N\NC(=O)c2cnc3ccccc3c2)cc1 5.04% [at 11.4 µM]

AC50, inactive:
O=C(Nc1ccccc1)c1cc(-c2ccccc2Cl)no1
Cc1ccsc1-c1nc(-c2ccccc2)c(-c2ccccc2)[nH]1
Cn1c(=O)c2cn(-c3ccccc3)cc2n(C)c1=O
Cc1ccc2[nH]c3c(c2c1)CN(C(=O)CN1c2ccc(F)cc2CCC1C)CC3 (stereo not drawn)
OCCN1CCOCCOCCN(CCO)CCN(CCO)CC1
O=C(NCc1ccco1)c1ccccc1NS(=O)(=O)c1ccc(Br)s1
COc1ccc(C2=C(C#N)C(=O)OC2)cc1
CCOC(=O)CC(Nc1nc(N2CCOCC2)nc(N2CCOCC2)n1)c1ccccc1Cl (stereo not drawn)
CCN(C(=O)COc1cc(=O)n(C)c2ccccc12)c1cccc(Cl)c1
CC(C)c1nc2oc3ccccc3c(=O)c2c(=O)n1-c1ccccc1
Cc1nc2cncnc2n(Cc2ccccc2)c1=O
Cn1c(=O)[nH]c(=O)c2c1nc(CN1CCOCC1)n2CCCO
NC(=O)c1ccc([N+](=O)[O-])cc1SCc1ccccc1
O=C(c1ccc2c(=O)n(CC3CCCO3)c(=S)[nH]c2c1)N1CCN(c2ccccc2)CC1 (stereo not drawn)
CCC(=O)Nc1nnc(C(C)(C)C)s1
Cc1noc(C)c1C(=O)N1CCC2(CCN(C(=O)NC(C)C)CC2)CC1
CCOC(=O)CC1NC(=O)c2ccccc21 (stereo not drawn)
CC(O)(P(=O)(O)O)P(=O)(O)O
Cc1ccc(C(=O)N(CN2CCCC2=O)c2ccccc2)cc1C
CCOc1ccc(C(C)=O)cc1N1C(=O)C2C(C1=O)C1C=CC2C12CC2 (stereo not drawn)
O=C(N/N=C/c1ccc(O)cc1)c1ccc(COc2cc(Cl)ccc2Cl)o1
O=C(N/N=C/c1cccc(Oc2ccccc2)c1)c1cccc(Br)c1
O=C(Nc1cccc(-c2nc3ncccc3o2)c1)c1sc2ccccc2c1Cl
NOCC(=O)O
Oc1ccc(Cn2cc[nH]c2=S)cc1
Cc1cc(C)cc(N(C(=O)C2CCCC2)C2C=CS(=O)(=O)C2)c1 (stereo not drawn)
O=C(CCc1ccccc1)NNC(=O)c1ccco1
COc1cc(Cl)c(C)cc1NC(=O)CNC(=O)Cn1cnc2ccccc2c1=O
Cn1c(=O)c(-c2cc(F)cc(F)c2)nc2cnc(N3CCOCC3)nc21
O=C(NC1CCCCC1)c1sc(=S)n2c1[nH]c(=O)c1ccccc12
O=C(CN1C(=O)NC2(CCCC2)C1=O)NCCC1=CCCCC1
COc1cccc(C=NC=Nc2cccc(OC)c2)c1
COc1ccc(CCNC(=O)Cn2c(=O)oc3ccccc32)cc1OC
CC(C)(C)S(=O)(=O)c1cnc2c(-c3ccc(F)cc3)cnn2c1N
CN(C)CCCn1cc(C2=C(c3c[nH]c4ccccc34)C(=O)NC2=O)c2ccccc21
CC1CCN(S(=O)(=O)c2ccc3c(c2)C(=NO)c2cc(S(=O)(=O)N4CCC(C)CC4)ccc2-3)CC1
CCC1(O)c2ccccc2-c2ncccc21 (stereo not drawn)
CCOc1ccc(N(C(C)C(=O)NC(C)CC)S(C)(=O)=O)cc1 (stereo not drawn)
Cc1ccc(OCC(=O)Nc2ccc(Cl)cc2)c(-n2nc3ccccc3n2)c1
Nc1ccc(S(=O)(=O)Nc2ccc(Cl)nn2)cc1
COc1ccc(OCc2nnc(SCC(=O)O)n2N)cc1
Cc1cccc(-n2c(=O)c3c(n4cnnc24)-c2ccccc2CC32CCCCC2)c1
CC(C)CN1CC[C@@]2(CCCN(C(=O)c3cc(C(F)(F)F)cc(C(F)(F)F)c3)C2)C1
COc1cccc(Cn2c(=O)c(-c3cc(F)cc(F)c3)nc3cnc(N(C)C)nc32)c1
COC(=O)C(C)Sc1ccc2nnc(-c3ccc(F)cc3)n2n1 (stereo not drawn)

AC50, active:
O=C1c2cccc3cccc(c23)C(=O)N1CC1CCN(CC(O)COc2ccc3ccccc3c2)CC1 (stereo not drawn) 0.708 µM
CCCCCCCC/C=C\CCCCCCCC(=O)N[C@@H](CO)Cc1ccc(O)cc1 0.126 µM
O=C(N/N=C/c1c[nH]c2ccc(Br)cc12)c1ccn(Cc2ccc(Cl)cc2)n1 12.6 µM
CS(=O)(=O)N1CCC2(CC1)CN(C(c1ccccc1)c1ccccc1)C2 2.51 µM
COc1ccc(N2CCc3c(C)nc4c(OC)cc(OC)cc4c32)c(OC)c1 0.1 µM
CCOC(=O)N1CCN(C(=O)CNCc2cccs2)CC1 3.98 µM
COC(=O)C1(Cc2ccccc2)C=C2C(=C(C(C)C)C(=O)C2C)CN1 (stereo not drawn) 12.6 µM
O=C(CSCc1ccc(Cl)cc1)Nc1nccs1 5.62 µM
OC(COCc1ccccc1)Cn1cnc2ccccc21 (stereo not drawn) 14.1 µM
c1ccc(-c2nc(N3CCCCCC3)nc(-n3ccnc3)n2)cc1 14.1 µM
CCOC(=O)CCN1C(=O)[C@H]2[C@H]3[C@H](O)[C@H](O)C/C(=N/O[C@@H]4O[C@@H](COC(C)=O)[C@@H](OC(C)=O)[C@@H](OC(C)=O)[C@H]4OC(C)=O)[C@@H]3CC[C@@H]2C1=O 3.16 µM
